Compound activity from PubChem BioAssay.
Hits are enriched below; roughly 7.4% of the tested compounds scored in any of these assays.
HEK293 tox = cytotoxic compounds in HEK 293 cells | Potency, µM (series often up to 115 µM), inactives show top-dose activity change, negative = cytotoxicity, actives largely listed as inhibitors | HEK 293 viability, ATP luminescence (CellTiter-Glo), 48-72 h | AID 1345083 | actives 6.6% (n = 94,000); further: on the % scale 0 is the no-effect control and ±100 the full control effect; nearly all actives have a fitted effect of over 60% in size
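HEK 293 seeded at 250 cells/well receive compound via pintool. After 48 or 72 hr at 37 degree Celsius, 5% CO2 and 95% humidity, CellTiter-Glo is dispensed and luminescence read following 10 min at room temperature.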
HEK293 viab = counter-screen for SNCA expression inhibitors: cell viability; AID 1671193; HEK-293-SNCA-luc viability, GF-AFC fluorescence, 24 h; actives 0.12% (n = 150,000); Potency, µM (highest dose often 57.1 µM), without a hit: at the top dose activity change, negative = cytotoxicity, hits mostly cytotoxic;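 further: 0% = DMSO-treated cells and -100% = medium-only wells without cells; nearly all actives have a fitted effect of over 30% in size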
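Cytotoxicity counterscreen: after 24 h compound treatment of genome-edited SNCA-luciferase HEK-293 cells, live-cell protease substrate GF-AFC read by fluorescence after 30 min; activity scaled between DMSO (0%) and medium-only (-100%), curves Hill-fitted.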
hNpr1 antagonist = human Npr1 receptor antagonism; Potency, µM (titrated, usually from 46.3 µM), inactives show top-dose activity change, negative = inhibition, actives largely listed as inhibitors; actives 1.6% (n = 76,000); P16066; HEK293 hNpr1 GloSensor cGMP, ANP-stimulated luminescence; calls by dose curve; further: on the % scale 0 is the no-effect control and ±100 the full control effect; nearly all actives have a fitted effect of over 60% in size
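Compound pre-incubated 30 min at room temperature on GloSensor-loaded HEK293 cells stably carrying hNpr1 and the pGS-40F cGMP biosensor. Stimulation uses hNppA at 0.1 nM final; luminescence is taken at baseline and 20 min post-agonist.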
3T3 cytotox = cytotoxic compounds in NIH 3T3 cells; Potency, µM (highest dose often 96.7 µM), inactives show at the highest dose activity change, negative = cytotoxicity, usual class: inhibitors; actives 4.3% (n = 94,000); AID 1345082; NIH 3T3 viability, CellTiter-Glo ATP luminescence, 48-72 h; further: on the % scale 0 is the no-effect control and ±100 the full control effect; nearly all actives have a fitted effect of over 55% in size
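Viability of NIH 3T3 cells after 48 or 72 hr compound treatment at 37 °C was assessed by CellTiter-Glo, with luminescence imaged following a 10 min room-temperature step.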
SNCA expr inhib = reduces expression of the alpha-synuclein gene | HEK-293 SNCA-luciferase knock-in, luminescence, 24 h | Potency, µM (titrated, usually from 57.2 µM), inactives show at the highest dose activity change, negative = inhibition, hits mostly inhibitors | actives 0.17% (n = 140,000) | AID 1671194;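 further: plate controls were DMSO cells for no effect and cell-free wells for full effect; nearly all actives have a fitted effect of over 45% in size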
FLuc inh = blocks purified firefly luciferase enzyme activity. P08659. purified P. pyralis luciferase, luminescence, biochemical. Potency, µM (series often up to 115 µM), most hits filed as inhibitors. actives 2.5% (n = 76,000). AID 1347043; further: on the % scale 0 is the no-effect control and ±100 the full control effect; nearly all actives have a fitted effect of over 65% in size
Target sequence (P08659 whole entry, looked up): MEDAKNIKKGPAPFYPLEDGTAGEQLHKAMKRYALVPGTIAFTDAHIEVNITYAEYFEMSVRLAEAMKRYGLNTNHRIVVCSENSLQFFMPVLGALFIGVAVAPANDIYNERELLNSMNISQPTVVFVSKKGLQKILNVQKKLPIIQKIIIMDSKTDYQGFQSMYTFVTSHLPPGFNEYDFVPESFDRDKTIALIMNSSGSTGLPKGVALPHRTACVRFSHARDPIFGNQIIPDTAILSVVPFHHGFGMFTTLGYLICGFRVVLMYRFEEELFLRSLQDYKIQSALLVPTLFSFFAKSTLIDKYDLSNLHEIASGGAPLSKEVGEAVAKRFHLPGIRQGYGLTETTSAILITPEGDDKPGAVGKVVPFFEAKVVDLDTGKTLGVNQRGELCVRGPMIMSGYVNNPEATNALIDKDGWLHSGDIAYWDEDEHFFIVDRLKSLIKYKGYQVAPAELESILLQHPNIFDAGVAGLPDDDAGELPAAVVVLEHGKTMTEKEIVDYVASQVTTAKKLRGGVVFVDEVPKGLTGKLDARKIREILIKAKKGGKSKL
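Purified P. pyralis luciferase (10nM final) in 50mM Tris acetate pH 7.5, 10mM Mg acetate, 0.01% Tween-20, 0.05% BSA with 10uM D-luciferin and 10uM ATP. Compounds titrated qHTS. Luminescence imaged on CCD.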
Npr1 antag conf = hNpr1 antagonism, confirmation assay. shares compounds with hNpr1 antagonist. HEK293 hNpr1 cGMP GloSensor luminescence, ANP-stimulated. Potency, µM (highest dose often 57.6 µM), for inactives: at the highest dose activity change, negative = inhibition, usual class: inhibitors. actives 76% (n = 1,400); calls by dose curve; further: nearly all actives have a fitted effect of over 70% in size
NPR2 antag = selectivity test of Npr1 antagonists against human Npr2 | shares compounds with hNpr1 antagonist | AID 1347046 | HEK293 hNpr2 GloSensor cGMP luminescence, CNP-stimulated | actives 67% (n = 1,400) | Potency, µM (doses to about 57.6 µM), inactives show top-dose activity change, negative = inhibition, most hits filed as inhibitors; calls by dose curve; further: nearly all actives have a fitted effect of over 70% in size
FLuc inh counter = counter-screen for Npr1 antagonists: firefly luciferase inhibitors. shares compounds with hNpr1 antagonist. purified FLuc enzyme, luminescence, Km substrate. Potency, µM (series often up to 57.6 µM), for inactives: at the highest dose activity change, negative = inhibition, usual class: inhibitors. actives 0.7% (n = 1,400). AID 1347047; further: 0% is about no effect
GloSensor cGMP = reduces cGMP signal in GloSensor control cells. actives 69% (n = 1,400). HEK293 GloSensor cGMP, SNP-stimulated, luminescence. Potency, µM (top dose mostly 57.6 µM), inactives show top-dose activity change, negative = inhibition, actives largely listed as inhibitors. shares compounds with hNpr1 antagonist; calls by dose curve; further: on the % scale 0 is the no-effect control and ±100 the full control effect; nearly all actives have a fitted effect of over 70% in size
* hit, by the source's call; i = inactive; ? = inconclusive; / = not tested or not shown; [ ] = dose if it differs, or a comment. Unless noted, the call rests on the fitted dose curve; in most records, active means well fitted curve in the direction sought with a large enough effect; inconclusive means small, poorly fitted or top-dose-only effect, or another doubt; inactive means no such curve, though single readings can be large; an effect the other way counts as inactive or inconclusive. Potency means the concentration at half of the fitted maximal effect.

SMILES	HEK293 tox	HEK293 viab	hNpr1 antagonist	3T3 cytotox	SNCA expr inhib	FLuc inh	Npr1 antag conf	NPR2 antag	FLuc inh counter	GloSensor cGMP
CCOC(=O)C1=C(C)N=C2SC=C(CC(=O)N3CCOCC3)N2C1c1cccc([N+](=O)[O-])c1 (stereo not given)	-14%	-17%	?	-3%	10%	i	/	/	/	/
CC(C)c1ccc(CC(=O)N2CCCc3ncc(C(=O)Nc4ccccn4)cc32)cc1	32µM*	?	20µM*	100µM*	-6%[87.6 µM]	i	11µM*	18µM*	-1%[86.2 µM]	11µM*
Cc1cccnc1CN1C[C@@H](F)[C@@H](OCc2nc3ccccc3o2)C1	?	-10%[87.6 µM]	3%[70.6 µM]	?	29%[87.6 µM]	i	/	/	/	/
CC1(C)[C@H](Cc2cc(COC(=O)c3cccs3)on2)C[C@@H]1NC(=O)c1cccs1	?	-5%[87.6 µM]	25µM*	?	-2%[87.6 µM]	i	35µM*	35µM*	1%[86.2 µM]	40µM*
COc1cc(NC(=O)Cn2c(N(C)Cc3ccccc3)nc(C)cc2=O)cc(OC)c1OC	?	2%	7.1µM*	?	-15%	i	11µM*	14µM*	0%	11µM*
COc1ccc(S(=O)(=O)N2CCc3c(C(=O)N4CCCC4)cccc32)cc1	?	2%	1%	-24%	-25%	i	/	/	/	/
CC(=O)N1Cc2ccccc2CC2(CCN(Cc3ccccc3)C2)C1 (stereo not given)	-17%	-11%	/	-4%	21%	/	-21%	-17%	2%	-13%
CCOc1ccc(CC(=O)N2CCC(Cc3nc(-c4ccc(OC)cc4)no3)CC2)cc1	?	-10%	4.5µM*	?	-28%	i	2.7µM*	3.9µM*	-1%	3.4µM*
COc1cccc(CC(=O)N2CCN(C(=O)c3nnn4c3COC(c3ccccc3)C4)CC2)c1 (stereo not given)	-8%	-11%	-14%	-2%	2%	i	/	/	/	/
O=C(NCC(=O)N1CCN(Cc2ccccc2)CC1)c1cccc(-c2ccsc2)c1	?	0%[12.5 µM]	/	?	?	/	/	/	/	/
Cc1ccc(S(=O)(=O)N2CCC(n3cnnc3-c3ccccc3)CC2)cc1C	?	0%	-23%	?	-18%	i	?	?	-1%	-4%
O=C1COc2ccc(-c3ccoc3)nc2CN1Cc1ccc(C(F)(F)F)cc1	?	-10%[87.6 µM]	35µM*	79µM*	-20%[87.6 µM]	i	35µM*	35µM*	-1%[86.2 µM]	35µM*
O=C(c1cncc(F)c1)N1CCOCC2(CN(Cc3ccccc3)C2)C1	?	-1%[87.6 µM]	0%[70.6 µM]	?	?	i	/	/	/	/
COc1ccc2nc([C@H]3CCN(C4CCN(C)CC4)C3)[nH]c2c1	-24%[172 µM]	6%[87.6 µM]	6%[70.6 µM]	-24%[174 µM]	33%[87.6 µM]	?	/	/	/	/
COCCN1CCCC2(CCN(c3nc(C)nc4sccc34)C2)C1=O (stereo not given)	-34%	-3%	?	?	-1%	i	24µM*	?	-1%	24µM*
COc1ccc(C(=O)N2CCN(c3cc(-c4ccc(F)cc4)[nH]n3)CC2)cc1	?	-9%	?	?	-7%	i	22µM*	24µM*	3%	27µM*
O=C(Cn1ccn2nc(-c3ccc(F)cc3)c(CO)c2c1=O)NCCc1ccccc1	3%	2%	1%	i	4%	i	/	/	/	/
COc1ccc(C(=O)N2C[C@@H](CO)[C@H](NC(=O)c3ccccc3)C2)c(OC)c1	?	6%	/	-23%	12%	/	/	/	/	/
CCCS(=O)(=O)N1CCC(N2C(=O)[C@H](OC)[C@@H]2c2ccncc2)CC1	5%	-2%	1%	-2%	0%	i	/	/	/	/
CNC(=O)N1CCC(Cc2ncc(C)n2C2CC2)C1 (stereo not given)	1%	-9%	0%	2%	2%	i	/	/	/	/
Cc1ccc(-n2cc(CN3CCn4nc(C(O)c5nccn5C)cc4C3)cn2)cc1 (stereo not given)	-8%	7%	6%	-23%	-8%	?	/	/	/	/
CCOc1ccc(C(=O)N2CCN(c3cc(-c4ccc(Cl)cc4)[nH]n3)CC2)cc1OCC	20µM*	?	2.2µM*	22µM*	?	i	7.7µM*	14µM*	-1%	9.7µM*
Cc1ccc(CNC(=O)c2ccc3c(c2)CN(Cc2ccc(N(C)C)cc2)CCO3)cc1	?	-11%	11µM*	?	?	i	24µM*	27µM*	2%	27µM*
COc1ccc([C@@H](NC(=O)c2scc3c2CCCC3)C2CC(O)C2)cn1 (stereo not given in full)	?	-4%	-12%	-27%	-24%	i	/	/	/	/
O=C(CC1CCCC1)N1CCC(Cc2nc(-c3ccc(F)cc3)no2)CC1	?	?	2.2µM*	?	?	i	2.2µM*	3.1µM*	3%	3.1µM*
COc1ccc2ccc(OCc3nc(C(=O)N4CCNC(=O)C4C)co3)cc2c1 (stereo not given)	?	-13%	11µM*	?	?	i	24µM*	22µM*	-5%	22µM*
CC(C)CN1C2CCC1CN(C(=O)Nc1ccccc1F)C2	2%	7%	/	i	-8%	/	/	/	/	/
CC(C)N1CCC(Cc2ccc(CCNC(=O)c3cccs3)cc2)CC1	?	-15%	/	?	54%	/	/	/	/	/
O=C(C1COc2ccccc2O1)N1CCN(c2cc(-c3ccc(Cl)cc3)[nH]n2)CC1 (stereo not given)	45µM*	-28%	?	?	-12%	i	15µM*	22µM*	2%	14µM*
